Data on 15 compounds can be found in PubChem BioAssay.

Activity calls are given as the source filed them.

Experiment [1] relates to PRMT1 (protein arginine N-methyltransferase 1). Put plainly: PRMT1 binders on small-molecule microarrays, primary screen, biochemical, small-molecule microarray, 635 nm fluorescence (AID 1088).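 Also: binding of Prmt1 protein to compounds spotted on small-molecule microarray slides.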 The settings on record: small-molecule microarray binding, higher = more signal.
A short description of experiment [2]: yeast growth modulation, basal conditions, primary screen, YJM789 clinical isolate, OD600, 24 h (AID 1089).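 Also: growth of clinical yeast isolate S. cerevisiae YJM 789 seeded 1000 cells per well; test concentration not given here.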 Particulars: S. cerevisiae YJM789 growth, higher = more signal, called active from +8 up or from −8 down.
Experiment [3] can be described thus: fission yeast growth modulation, primary screen, strain 972, OD600, 24 h, no modulator (AID 1090).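 Also: basal condition with compound alone and no growth modifier present; test concentration not given here.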 Particulars: S. pombe 972 growth, higher = more signal, called active from +8 up or from −8 down.
The nature of experiment [4]: S. cerevisiae growth modulation with rapamycin, primary screen, strain BY4716, OD600, 96 h (AID 1091). Also: test concentration not given here. The settings on record: higher = more signal, called active from +8 up or from −8 down.
Experiment [5] addresses Torsin-1A-interacting protein 2 (Homo sapiens) (UniProt Q8NFQ8). Put plainly: LULL1 binders on small-molecule microarray, primary screen, cell lysate, human LULL1 lysate, 635/667 nm fluorescence (AID 1092).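 Also: probe is lysate of COS7 cells overexpressing human LULL1; score merges per-feature 667 nm fluorescence with signal-to-noise.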 The settings on record: hLULL1 lysate binding, 635 nm fluorescence, higher = more signal.
Experiment [6] can be described thus: E. coli growth modulation, two-sided OD650, primary screen, E. coli filamentation project, strain DRC41, 24 h (AID 1093).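 Also: MC1000 strain lacking acrAB efflux and sulA so SOS filamentation is blocked; test concentration not given here.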 The settings on record: OD650, 24 h, higher = more signal, called active from +8 up or from −8 down.
Experiment [7] in a line: small-molecule microarray binders of probe aLefty2, primary screen, biochemical, biotinylated probe, 635/667 nm fluorescence (AID 1094).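 Also: score merges spot fluorescence near 667 nm with spot signal-to-noise ratio.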 Particulars: higher = more signal.
The test system of experiment [8] is Noggin (protein binding on small-molecule microarray). Put plainly: Noggin binders on small-molecule microarray, primary screen, biochemical, 635/667 nm fluorescence (AID 1095).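 Also: score merges 667 nm feature fluorescence with signal to noise over triplicate slides.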 The settings on record: 635 nm fluorescence, higher = more signal.
In experiment [9] the target is Neurogenic locus notch homolog protein 3 (Homo sapiens) (UniProt Q9UM47). Put plainly: NOTCH3 binders on small-molecule microarray, primary screen, biochemical, 635/667 nm fluorescence (AID 1096). The settings on record: NOTCH3 binding, 635 nm fluorescence, higher = more signal.
Experiment [10] can be described thus: small-molecule microarray binders of probe aEGFR, primary screen, biochemical, biotinylated probe, 635/667 nm fluorescence (AID 1097).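 Also: probe is a biotinylated anti-EGFR antibody binding compounds printed on slides; score combines fluorescence near 667 nm and signal to noise of each spot.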 The settings on record: higher = more signal.

Torsin-1A-interacting protein 2 (Homo sapiens), sequence (Q8NFQ8 whole entry, looked up): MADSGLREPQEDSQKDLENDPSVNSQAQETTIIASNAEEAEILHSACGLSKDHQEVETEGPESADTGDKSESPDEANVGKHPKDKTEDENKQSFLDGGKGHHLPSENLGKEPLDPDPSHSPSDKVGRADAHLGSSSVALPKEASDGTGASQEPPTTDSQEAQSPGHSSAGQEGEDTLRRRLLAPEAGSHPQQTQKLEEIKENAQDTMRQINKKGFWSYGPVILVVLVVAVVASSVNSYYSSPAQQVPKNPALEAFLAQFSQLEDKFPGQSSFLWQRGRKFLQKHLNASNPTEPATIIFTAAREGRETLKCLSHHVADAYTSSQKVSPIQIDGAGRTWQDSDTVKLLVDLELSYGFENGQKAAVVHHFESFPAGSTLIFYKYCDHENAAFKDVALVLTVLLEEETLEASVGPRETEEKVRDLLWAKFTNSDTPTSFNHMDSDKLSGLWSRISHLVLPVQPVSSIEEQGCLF
Neurogenic locus notch homolog protein 3 (Homo sapiens), sequence (Q9UM47 whole entry, looked up): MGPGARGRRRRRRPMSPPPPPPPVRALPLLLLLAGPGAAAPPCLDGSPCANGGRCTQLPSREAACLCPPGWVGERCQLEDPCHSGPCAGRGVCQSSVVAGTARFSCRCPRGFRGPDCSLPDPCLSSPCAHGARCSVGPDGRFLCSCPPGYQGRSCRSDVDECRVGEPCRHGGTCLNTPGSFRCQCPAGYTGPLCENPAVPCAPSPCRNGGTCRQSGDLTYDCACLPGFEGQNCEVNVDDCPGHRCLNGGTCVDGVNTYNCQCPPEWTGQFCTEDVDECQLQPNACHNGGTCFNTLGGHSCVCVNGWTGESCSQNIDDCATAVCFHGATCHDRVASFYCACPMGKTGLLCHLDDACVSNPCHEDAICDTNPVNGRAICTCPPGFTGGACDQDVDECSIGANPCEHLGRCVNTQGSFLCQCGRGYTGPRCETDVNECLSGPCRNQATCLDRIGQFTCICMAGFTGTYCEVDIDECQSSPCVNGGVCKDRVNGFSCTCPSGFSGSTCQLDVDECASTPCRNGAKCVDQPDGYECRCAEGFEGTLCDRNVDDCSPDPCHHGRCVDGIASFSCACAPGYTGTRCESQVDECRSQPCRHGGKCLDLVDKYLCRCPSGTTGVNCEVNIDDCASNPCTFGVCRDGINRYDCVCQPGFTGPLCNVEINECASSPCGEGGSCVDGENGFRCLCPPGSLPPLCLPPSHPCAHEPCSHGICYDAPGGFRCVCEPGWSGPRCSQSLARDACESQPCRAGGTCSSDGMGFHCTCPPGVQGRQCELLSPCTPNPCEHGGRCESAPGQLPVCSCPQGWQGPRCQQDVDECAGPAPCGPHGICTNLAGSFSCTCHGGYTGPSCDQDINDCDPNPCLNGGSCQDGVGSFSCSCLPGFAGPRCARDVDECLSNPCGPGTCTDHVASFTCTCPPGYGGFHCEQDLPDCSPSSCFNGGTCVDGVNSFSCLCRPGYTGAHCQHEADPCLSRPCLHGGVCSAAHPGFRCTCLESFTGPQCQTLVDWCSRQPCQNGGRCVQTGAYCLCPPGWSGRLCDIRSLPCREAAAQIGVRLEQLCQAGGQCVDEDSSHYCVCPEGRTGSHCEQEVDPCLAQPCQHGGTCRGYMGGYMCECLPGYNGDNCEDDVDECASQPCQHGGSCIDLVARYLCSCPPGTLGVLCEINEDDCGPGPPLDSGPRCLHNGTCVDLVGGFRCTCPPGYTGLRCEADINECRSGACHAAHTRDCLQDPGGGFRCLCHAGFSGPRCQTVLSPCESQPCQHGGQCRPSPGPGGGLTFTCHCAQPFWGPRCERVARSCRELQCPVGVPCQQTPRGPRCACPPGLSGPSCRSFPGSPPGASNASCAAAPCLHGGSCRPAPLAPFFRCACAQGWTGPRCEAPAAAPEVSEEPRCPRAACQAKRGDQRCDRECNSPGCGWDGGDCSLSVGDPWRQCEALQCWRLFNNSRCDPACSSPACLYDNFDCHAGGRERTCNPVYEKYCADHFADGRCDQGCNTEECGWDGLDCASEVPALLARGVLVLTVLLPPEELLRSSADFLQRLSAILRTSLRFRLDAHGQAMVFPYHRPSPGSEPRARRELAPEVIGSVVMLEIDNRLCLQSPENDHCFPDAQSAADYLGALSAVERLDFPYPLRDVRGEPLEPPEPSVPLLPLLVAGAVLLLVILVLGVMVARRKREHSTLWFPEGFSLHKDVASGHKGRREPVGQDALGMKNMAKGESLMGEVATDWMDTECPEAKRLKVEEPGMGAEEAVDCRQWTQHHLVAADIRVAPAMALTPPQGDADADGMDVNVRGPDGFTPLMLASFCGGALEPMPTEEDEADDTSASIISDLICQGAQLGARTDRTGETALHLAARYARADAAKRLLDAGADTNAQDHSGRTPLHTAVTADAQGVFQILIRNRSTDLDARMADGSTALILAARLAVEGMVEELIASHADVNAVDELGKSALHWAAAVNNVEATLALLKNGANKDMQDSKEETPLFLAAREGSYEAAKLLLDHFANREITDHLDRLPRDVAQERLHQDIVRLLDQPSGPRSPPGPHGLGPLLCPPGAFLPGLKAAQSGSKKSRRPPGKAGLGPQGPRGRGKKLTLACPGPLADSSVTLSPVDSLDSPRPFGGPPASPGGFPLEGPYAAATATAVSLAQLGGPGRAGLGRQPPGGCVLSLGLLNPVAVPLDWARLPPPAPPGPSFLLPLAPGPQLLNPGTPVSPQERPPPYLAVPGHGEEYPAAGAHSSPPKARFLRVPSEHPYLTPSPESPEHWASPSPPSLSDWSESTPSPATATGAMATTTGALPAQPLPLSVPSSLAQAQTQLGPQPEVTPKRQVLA

On to `C=C(CCCC)C(=O)CC[C@H](OC(=O)c1cccnc1)c1ccc(OCCO)cc1`, for which the composite z-score in [1] was 0.417; in [5], 0.434; in experiment [7], -0.0547; in experiment [8] it was 0.134; in [9], -0.364; in experiment [10], 0.0089. For the same compound, the z-score in experiment [2] was 0.0275 (inactive); in [3], -3.48 (inactive); in experiment [4], 0.364 (inactive); in experiment [6], 0.02 (inactive).
In the case of `C=CCN1C(=O)[C@]2(O[C@H](CCO)[C@@H]([Si](C)(C)c3ccc(OC)cc3)[C@@H]2C)c2cc(N(C=O)c3ccccc3)ccc21`, the composite z-score in experiment [1] is 1.47; in [5], 1.19; in experiment [7], -0.121; in experiment [8] it was -0.0888; in experiment [9], 0.649; in experiment [10], -0.0947. Further, the z-score was 1.28 (inactive) in experiment [2], 0.859 (inactive) in [3], 36.9 (active) in experiment [4] and 1.03 (inactive) in experiment [6].
As to `CC(c1ccccc1)C(O)C1C=CC2C(=O)N(c3ccccc3)C(=O)C2N1Nc1ccccc1` (stereo not given), the composite z-score stood at 1.54 in experiment [1]; 3.62 in [5]; 0.0008 in experiment [7]; 0.833 in experiment [8]; 1.05 in [9]; 0.0038 in experiment [10]. For the same compound, the z-score in experiment [2] was 0.205 (inactive); in experiment [3], 1.23 (inactive); in [4], 0.442 (inactive); in experiment [6], -0.702 (inactive).
Take `CN1C(=O)C2C=CC(C(O)c3ccc(F)cc3)N(N(c3ccccc3)c3ccccc3)C2C1=O` (stereo not given): the composite z-score is 0.672 in experiment [1]; 1.86 in experiment [5]; 0.0606 in experiment [7]; 0.3 in experiment [8]; 0.121 in experiment [9]; -0.0234 in experiment [10]. Further, the z-score in [2] was 0.0729 (inactive); in experiment [3] it was 0.91 (inactive); in [4], 0.0933 (inactive); in experiment [6] it was -1.2 (inactive).
As to `CCOC(=O)C[C@H]1[C@H](OC(=O)c2ccc(C(=O)c3ccccc3)cc2)[C@@H](NC(=O)Cc2ccc(OC)cc2)c2cc(OCCCO)ccc2N1C(=O)c1ccc2ccccc2n1`, the composite z-score in experiment [1] came to 0.794; in [5] it was 1.6; in [7], 0.0768; in [8], 0.666; in experiment [9] it was 1.16; in experiment [10], 0.0182. Besides, the z-score in experiment [2] was 0.328 (inactive); in experiment [3], -0.22 (inactive); in [4], 0.605 (inactive); in experiment [6], 0.213 (inactive).
`[N-]=[N+]=NCc1ccccc1[C@@H]1OC(c2ccc(OCCCO)cc2)=N[C@]1(CCS(=O)(=O)c1ccccc1)C(=O)N1CCCCC1`: the composite z-score was 1.56 in experiment [1]; 2.94 in experiment [5]; 0.0563 in [7]; 0.36 in experiment [8]; 1.02 in [9]; 0.208 in [10]. The z-score in experiment [2] was -0.238 (inactive); in experiment [3], 0.454 (inactive); in experiment [4] it was 1.44 (inactive); in [6] it was 0.622 (inactive).
As to `COC(=O)[C@@]1(Cc2ccc(F)cc2)[C@H]2c3cc(C(=O)N(C)C)n(Cc4cc(C)n(C)n4)c3C[C@H]2CN1C(=O)c1ccccc1`, the composite z-score in experiment [1] is 1.02; in [5], 3.09; in experiment [7] it was 0.629; in experiment [8], -0.421; in experiment [9] it was 1.01; in [10] it was 0.14. Besides, the z-score was 0.619 (inactive) in [2], 0.456 (inactive) in [3], -0.109 (inactive) in experiment [4] and -0.38 (inactive) in experiment [6].
Turning to `O=C1OCC=C[C@H]2OC34C=CCN(Cn5nnc6ccccc65)C(=O)[C@H]3N(CCCCCO)C(=O)[C@@H]4[C@@H]12` (stereo not given in full), the composite z-score is -0.0541 in experiment [1]; 2.81 in experiment [5]; 0.484 in experiment [7]; -0.525 in experiment [8]; -0.475 in experiment [9]; -0.108 in [10]. The z-score was -0.314 (inactive) in [2], 0.421 (inactive) in experiment [3], -0.582 (inactive) in [4] and 1.65 (inactive) in experiment [6].
For `O=C1C2C=CC(C(O)C=Cc3ccc([N+](=O)[O-])cc3)N(n3cnnc3)C2C(=O)N1Cc1ccccc1` (stereo not given), the composite z-score is 0.934 in experiment [1]; 1.92 in [5]; 0.292 in [7]; -0.0663 in [8]; 0.989 in experiment [9]; -0.0703 in experiment [10]. Also, the z-score in experiment [2] is -0.785 (inactive); in [3], -3.83 (inactive); in [4], -0.0166 (inactive); in [6], -0.0783 (inactive).
`COc1cc2c(cc1O)C(c1cccs1)N(Cc1cccc(OC(F)(F)F)c1)CC2` (stereo not given): the composite z-score is 1.46 in [1]; 2.1 in experiment [5]; -0.0785 in experiment [7]; -0.648 in experiment [8]; 0.108 in experiment [9]; -0.139 in experiment [10]. The z-score in experiment [2] was -2.16 (inactive); in [3], -8.15 (active); in experiment [4] it was -2.63 (inactive); in experiment [6], -0.878 (inactive).
For the compound `COc1ccc(C(=O)Nc2cccc(CN3C(=O)[C@]4(O[C@H](CCn5cc(CCO)nn5)[C@@H]([Si](C)(C)c5ccc(OC)cc5)[C@@H]4C)c4ccccc43)c2)cc1`, the composite z-score in experiment [1] amounted to 1.06; in experiment [5], 1.2; in [7], 0.143; in experiment [8], 0.367; in [9], 0.556; in experiment [10], 0.0848. The z-score in experiment [2] was 0.901 (inactive); in experiment [3] it was -14.9 (active); in experiment [4] it was 1.15 (inactive); in [6], 0.506 (inactive).
For `CCCNC(=O)[C@@]1(Sc2ccc(C)cc2)CC(=O)N(Cc2ccccc2C(F)(F)F)[C@@H]1c1ccc(CO)cc1I`, the composite z-score in [1] was 1.53; in experiment [5], 2.19; in experiment [7], -0.0125; in experiment [8], 0.932; in experiment [9], 0.958; in [10] it was -0.0435. In addition, the z-score in experiment [2] was -0.36 (inactive); in [3], -2.45 (inactive); in experiment [4], 0.283 (inactive); in experiment [6], -1.57 (inactive).
On to `COc1ccccc1CN1C(=O)c2ccccc2[C@@H](C(=O)NCc2ccccc2)[C@@H]1c1ccc(CO)cc1`, for which the composite z-score was 0.713 in [1]; 2.33 in experiment [5]; -0.26 in [7]; 0.286 in experiment [8]; 0.271 in experiment [9]; -0.336 in [10]. The z-score is 0.649 (inactive) in [2], 0.417 (inactive) in [3], 0.253 (inactive) in [4] and 0.409 (inactive) in experiment [6].
For the compound `CO[C@H]1O[C@H](CO)[C@@H](OC(=O)Nc2cccc(F)c2)[C@H](OC(=O)Nc2ccccc2)[C@H]1OC(=O)Nc1ccccc1`, the composite z-score in experiment [1] is 1.54; in [5], 3.37; in experiment [7], -0.0285; in experiment [8], 0.828; in experiment [9], 1.11; in [10], 0.0778. Moreover, the z-score in experiment [2] is 1.63 (inactive); in experiment [3] it was 1.1 (inactive); in experiment [4] it was 5.68 (inactive); in experiment [6] it was -0.168 (inactive).
Regarding `COCCCNC(=O)[C@@]1(Cc2ccccc2)N=C(c2ccc(OCCCO)cc2)O[C@H]1c1ccccc1CN=[N+]=[N-]`, the composite z-score in experiment [1] was determined as 1.56; in experiment [5] it was 3.16; in experiment [7] it was 0.277; in experiment [8], 0.445; in [9], 1.05; in experiment [10], 0.163. Further, the z-score in experiment [2] is -0.201 (inactive); in experiment [3] it was 0.351 (inactive); in experiment [4], 0.463 (inactive); in experiment [6] it was 1.06 (inactive).
